Screening results deposited in PubChem BioAssay by Small Molecule Screening Facility, UW Madison.
The full list was thinned out, with hits kept by preference.
RMI FANCM FP = blocks RMI1/RMI2 complex binding to FANCM MM2 peptide; Fluorescence polarization, RMI core complex with F-MM2 peptide; hits give low values; FP signal (polarization) at 33 µM; hit rate 0.58% among 70,000; in the data active = FP signal below about 40
Hits are given with their value; . = inactive; ! = repeats disagree.

SMILES	RMI FANCM FP
O=C(Nc1nc2c(s1)CCc1ccccc1-2)c1nc2ccccc2s1	.
O=C(CSc1ccc(-c2ccncc2)nn1)Nc1cccc(F)c1	.
COC(=O)c1cc(NC(=O)CSc2nnc3scc(-c4ccc(C)cc4)n23)cc(C(=O)OC)c1	.
S=C(CC12CC3CC(CC(C3)C1)C2)NCc1ccccc1	.
COC(=O)c1ccccc1NC(=O)/C(C#N)=C/c1ccc(O)cc1	.
CC(=O)Nc1cccc(C2=CC(c3cccc(Br)c3)n3ncnc3N2)c1 (stereo not drawn)	5
Cc1oc(-c2ccc(Cl)cc2)nc1CSc1nc(C(F)(F)F)cc(=O)[nH]1	.
Cc1ccc(N2C(=O)CCC2=O)cc1	.
CC1=CC(=O)C(N=[N+]=[N-])=C(C)C1=NC(C)=NS(=O)(=O)c1ccc(Cl)cc1	.
Cc1ccc2c(CC(=O)Nc3ccc(S(=O)(=O)Nc4nccs4)cc3)cc(=O)oc2c1	.
O=S(=O)(NCc1ccsc1)c1cc(Cl)ccc1Cl	.
COc1ccc(OC)c(NC(=O)Cn2nc(C3CC3)c3cnn(-c4ccccc4)c3c2=O)c1	.
O=C(/C=C\c1ccco1)/C=C/c1ccc(-c2ccc(Br)cc2)o1	8
CCOc1ccccc1CN1C(=O)C(NC(C)=O)c2cc(C)cc(C)c21 (stereo not drawn)	.
O=C(/C=C\c1ccco1)/C=C/c1ccc(-c2ccc(Cl)c(Cl)c2)o1	-11
O=C(Nc1nc2c(s1)Cc1ccccc1-2)c1ccc2ncsc2c1	.
Oc1ccccc1/C=N\NC(=S)NC1CC2C=CC1C2 (stereo not drawn)	.
CC(=O)Nc1ccc(NS(=O)(=O)c2ccc(Cl)cc2)c(C)c1	.
COc1ccccc1NC(=O)Cn1ncn2nc(-c3ccc(C)cc3)cc2c1=O	.
CC1(C)COc2ccc(NS(=O)(=O)c3ccc(-c4ccccc4)cc3)cc2NC1=O	.
C[C@]12CCC3c4ccc(OC(=O)CCC(=O)O)cc4CCC3C1CCC2=O (stereo partly drawn)	.
COc1ccc(NS(=O)(=O)c2ccc(NC(C)=O)cc2)cc1	.
Cc1ccc(Cn2c(=O)c3ncccc3n(CC(=O)Nc3ccccc3)c2=O)cc1	.
Cc1ccc(-c2csc(NC(=O)c3ccc(S(=O)(=O)N(C)CC4CCCO4)cc3)n2)cc1 (stereo not drawn)	.
COc1cccc2c1c(NC(=O)c1nccnc1C(=O)O)nn2C	.
SMILES	RMI FANCM FP
Cc1cccc(NC(=O)NCCS(=O)(=O)c2c(C)n(Cc3ccc(F)cc3)c3ccccc23)c1	.
CCOc1ccccc1CN1C(=O)C2(SC(NC(C)=O)=NN2C(C)=O)c2cccc(Cl)c21 (stereo not drawn)	22
O=C(O)/C=C\C(=O)Nc1ccccc1OC(F)(F)F	.
O=C(Nc1cccc(C(F)(F)F)c1)OCCSc1ccc([N+](=O)[O-])c2nonc12	7
O=S(=O)(c1ccccc1Cl)N1CCN(c2ccc3nnc(-c4ccco4)n3n2)CC1	.
CCCC(=O)Nn1cnc2c(cnn2-c2ccccc2)c1=O	.
CCOC(=O)c1c(-c2ccccc2)oc2c1cc(NS(=O)(=O)c1ccc(C)cc1C)c1ccccc12	.
CC(=O)NC(=O)/C(C#N)=C/N1CCN(c2ccccc2)CC1	.
COc1cc(/C=C\C(=O)NCc2ccc3[nH]c4c(c3c2)CCCC4)cc(OC)c1OC	.
CCc1cc(S(=O)(=O)N(C)C)ccc1OC	.
COc1cccc(CNC(=O)C2CCN(c3ncnc4c3sc3ncccc34)CC2)c1	.
Fc1ccc(C(c2ccc(F)cc2)N2CCN(C/C=C/c3ccccc3)CC2)cc1	24!
CN1CCc2c(sc3nc(NC(=O)c4ccc(OC(F)(F)F)cc4)sc(=O)c23)C1	.
COc1ccc(-c2csc(NC(=O)c3cccc(SC)c3)n2)cc1C	.
CC(=O)c1sc(-c2c(Cl)cc(C(F)(F)F)cc2Cl)nc1C	.
COC(=O)c1ccc2c(c1)C(=O)/C(=C/c1ccccc1F)O2	14
COCCN1CCCc2ccc(NS(=O)(=O)c3cccc(C)c3)cc21	.
C=CCOC(=O)C(C#N)c1nc2ccccc2nc1N1CCN(c2ccccc2)CC1 (stereo not drawn)	29
O=[N+]([O-])c1cccnc1NCc1ccccc1	.
CCn1ccc(C(=O)N(CCN2CCOCC2)c2nc3cc(C)c(C)cc3s2)n1	.
Cc1ccc(-n2ncc(C#N)c2N)c(C)c1	.
O=C(CCCCn1c(=O)c2ccccc2n(Cc2c(F)cccc2Cl)c1=O)NC1CCCC1	.
CCCOc1ccc(Br)cc1C1C(C(N)=O)=C(C)Nc2ncnn21 (stereo not drawn)	.
Cc1onc(-c2c(Cl)cccc2Cl)c1C(=O)N1CCC(C(=O)c2ccccc2)CC1	.
Cc1cc(NS(=O)(=O)c2ccc(NC(=O)c3oc4cc(C)c(C)cc4c3C)cc2)nc(C)n1	17
SMILES	RMI FANCM FP
O=C(O)/C=C\C(=O)Nc1cccc2ccccc12	-3
O=c1cccnn1CCNS(=O)(=O)c1ccc(Cl)c(Cl)c1	.
CC(=O)Nc1ccc2c(c1)C(=O)NCCO2	.
Cc1ccc2nc(C)c(NC(=O)Cc3ccccc3)c(=O)n2c1	.
O=C1N=c2ccccc2=CC1=Cc1sc(=S)n(Cc2ccccc2)c1O	.
COc1ccc(N2CCN(C(=O)C34CCC(C)(C(=O)C3)C4(C)C)CC2)cc1 (stereo not drawn)	.
Oc1c(C=C2N=c3ccccc3=N2)sc(=S)n1-c1ccccc1F	23
Nc1ncnc(Cl)c1[N+](=O)[O-]	.
O=C1c2oc3ccc(Cl)cc3c(=O)c2C(c2ccccn2)N1CCN1CCOCC1 (stereo not drawn)	.
O=C(Nc1nc(-c2cc(Cl)sc2Cl)cs1)c1cccs1	.
Cc1nnsc1-c1nc2cccc(C)c2c(=O)o1	.
O=C1Cc2ccccc2C1=C1Cc2ccccc2C1	.
CCN1CCCc2cc(CCNC(=O)C(=O)NCCN3CCOCC3)ccc21	.
Cc1nc2cc(NC(=O)C3CCCN(S(C)(=O)=O)C3)ccc2s1 (stereo not drawn)	.
O=C1c2cccc3c(Br)ccc(c23)C(=O)N1CCO	-1
O=C(Nc1cccc(-c2nc3ccccc3[nH]2)c1)c1ccc(Cl)cc1	.
N#Cc1c(-c2ccccc2)cc(-c2ccccc2)nc1SCC(=O)N1CCOCC1	.
Cc1cc(C(=O)Nc2c3c(nn2-c2nc4ccccc4s2)CCC3)no1	.
O=C1N=C(N2CCN(c3ccccc3[N+](=O)[O-])CC2)S/C1=C/c1cccs1	18
CCOC(=O)C1CCN(Cc2cc(Cl)c3cccnc3c2O)CC1	.
CCOC(=O)c1c(NC(=O)c2ccc3ncsc3c2)sc2c1CCN(C(=O)OCC)C2	-5
O=C(NNC(=O)c1ccc(=O)n(Cc2ccc(Cl)cc2)c1)c1ccc(F)c(F)c1	.
COc1ccc(/C=C/C(=O)O)cc1S(=O)(=O)Nc1cccnc1	.
CC(/C=C1\SC(=O)N(CC(=O)Nc2ccc(O)cc2)C1=O)=C\c1ccccc1	.
CC(O)=c1c(=O)nc2ccc(Cl)c3c2=c1c1ccccc1c3=O	-21
O=C(Nc1csc(-c2ccc(Oc3ccc(-c4nc(NC(=O)c5ccc(C(=O)c6ccccc6)cc5)cs4)cc3)cc2)n1)c1ccc(C(=O)c2ccccc2)cc1	25
O=C(Cc1ccccc1Cl)NCCCS(=O)(=O)N1CCN(c2ccccc2)CC1	.
CC1CCN(C2=NC(=O)/C(=C\c3ccccc3)S2)CC1	.
